This is an account of results in PubChem BioAssay (Tox21).

Where “and” joins values, the source holds several entries; their conditions need not be identical. Equal values may be shown once. Where a structure was tested more than once in an assay, its records may differ in their call. Calls of active or inactive are those of the source. Unless noted, the call rests on the fitted dose curve; in most records, active means well fitted curve in the direction sought with a large enough effect in the repeat runs; inconclusive means weak or mixed curves; inactive means no such curve, though single readings can be large; an effect the other way counts as inactive or inconclusive.

A short description of assay [1]: qHTS assay to identify small molecule antagonists of the glucocorticoid receptor (GR) signaling pathway - cell viability counter screen (AID 720693). Further: nearly all actives have a fitted effect of over 55% in size. In general terms: Quantitative high-throughput screening tests each substance at several concentrations.
Assay [2] can be described thus: qHTS assay for identifying genotoxic compounds that show differential cytotoxicity against isogenic chicken DT40 cell lines with known DNA damage response pathways - wild type cell line (AID 743012). Further: nearly all actives have a fitted effect of over 60% in size. Further: potency means the concentration at half of the fitted maximal effect. The procedure, abridged:
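Cytotoxicity in repair-proficient parental chicken DT40 cells serves as the comparator for Rad54/Ku70- and Rev3-deficient lines. Cells were exposed to compounds for 40 h at 37 C/5% CO2, and ATP-based luminescence (CellTiter-Glo) measured viability.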

A short description of assay [3]: qHTS assay for identifying genotoxic compounds that show differential cytotoxicity against isogenic chicken DT40 cell lines with known DNA damage response pathways - Rev3 mutant cell line (AID 743014). Further: nearly all actives have a fitted effect of over 55% in size. Further: potency means the concentration at half of the fitted maximal effect.
A short description of assay [4]: qHTS assay for identifying genotoxic compounds that show differential cytotoxicity against isogenic chicken DT40 cell lines with known DNA damage response pathways - Rad54/Ku70 mutant cell line (AID 743015). Further: nearly all actives have a fitted effect of over 60% in size. Further: potency means the concentration at half of the fitted maximal effect.
Assay [5] can be described thus: qHTS assay to identify small molecule antagonists of the androgen receptor (AR) signaling pathway - cell viability counter screen (AID 743033; further: nearly all actives have a fitted effect of over 45% in size).
The nature of assay [6]: qHTS assay to identify small molecule antagonists of the androgen receptor (AR) signaling pathway using the MDA cell line - cell viability counter screen (AID 743041; further: nearly all actives have a fitted effect of over 45% in size; further: potency means the concentration at half of the fitted maximal effect). The procedure, abridged: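 In this qHTS counter assay, fluorescence intensity after CellTiter-Fluor addition indicated viability of MDA-kb2 AR-luc cells given compounds and R1881 for 16 h at 37C.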
A short description of assay [7]: qHTS assay to identify small molecule antagonists of the thyroid receptor (TR) signaling pathway - cell viability counter screen (AID 743064). Further: nearly all actives have a fitted effect of over 50% in size. Further: potency means the concentration at half of the fitted maximal effect. The procedure, abridged: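 GH3.TRE-Luc rat pituitary cells dosed after 4 hr plating, co-stimulated with T3 at 1 nM final, incubated 23.5 h at 37 C. Viability measured in the same wells by CellTiter-Fluor fluorescence after 30 min further at 37 C.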

A short description of assay [8]: qHTS assay to identify small molecule antagonists of the thyroid receptor (TR) signaling pathway (AID 743065). Further: nearly all actives have a fitted effect of over 55% in size. Further: potency means the concentration at half of the fitted maximal effect. The procedure, abridged: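 GH3.TRE-Luc rat pituitary cells carrying two TR response elements driving luciferase were plated for 4 h, given compound plus 1 nM T3 (final), and incubated 23.5 h at 37 C. ONE-Glo luminescence measured reporter inhibition; CellTiter-Fluor fluorescence tracked cytotoxicity.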

For assay [9], the system named is thyroid hormone receptor (rat, GH3 cells). Put plainly: qHTS assay to identify small molecule agonists of the thyroid receptor (TR) signaling pathway (AID 743066; calls by dose curve).
Assay [10] concerns the target Estrogen receptor (Homo sapiens) (UniProt P03372). Kind of assay: qHTS assay to identify small molecule antagonists of the estrogen receptor alpha (ER-alpha) signaling pathway (AID 743069; active means well fitted curve in the direction sought with a large enough effect in the signal ratio in the repeat runs, not every such curve was filed as active; inconclusive means weak or mixed curves, or effect the other way; inactive means no such curve, though single readings can be large or run the other way; the % refers to the signal ratio; further: potency means the concentration at half of the fitted maximal effect). The procedure, abridged:
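A 17beta-estradiol challenge was applied right after compound transfer to ER-alpha-UAS-bla HEK293 cells previously kept in charcoal-stripped serum. Plates stood 18 hr at 37C and 5% CO2; fluorescence was read following 2 hr FRET substrate loading at room temperature.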

Assay [11] shares this target. Kind of assay: qHTS assay to identify small molecule agonists of the estrogen receptor alpha (ER-alpha) signaling pathway (AID 743075; calls by dose curve;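 further: HEK293 GripTite cells with ER-alpha and UAS-driven beta-lactamase reporter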).
Assay [12] shares this target. Put plainly: qHTS assay to identify small molecule agonists of the estrogen receptor alpha (ER-alpha) signaling pathway using the BG1 cell line (AID 743079). Further: nearly all actives have a fitted effect of over 20% in size. Further: potency means the concentration at half of the fitted maximal effect.
Assay [13] in a line: qHTS assay to identify small molecule antagonists of the estrogen receptor alpha (ER-alpha) signaling pathway using the BG1 cell line (AID 743080; calls by dose curve;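 further: BG1 cells stimulated with 17beta-estradiol alongside compound; series mostly up to about 70 µM; nearly all actives have a fitted effect of over 25% in size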). The procedure, abridged:
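Readout is ONE-Glo luminescence, taken 30 min at room temperature after reagent addition, preceded by a CellTiter-Fluor viability read; BG1-Luc-4E2 cells had received compound and 17beta-estradiol for 21.5 h at 37 C.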

Assay [14] in a line: qHTS assay to identify small molecule antagonists of the estrogen receptor alpha (ER-alpha) signaling pathway using the BG1 cell line - cell viability counter screen (AID 743081).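 Further: compound given together with 17beta-estradiol as the ER stimulus; nearly all actives have a fitted effect of over 45% in size.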 Further: potency means the concentration at half of the fitted maximal effect.
For assay [15], the target named is Aromatase (Homo sapiens) (UniProt P11511). Kind of assay: qHTS assay to identify aromatase inhibitors (AID 743083). Further: series mostly up to about 70 µM; nearly all actives have a fitted effect of over 55% in size.
Aromatase (Homo sapiens), sequence (P11511 whole entry, looked up): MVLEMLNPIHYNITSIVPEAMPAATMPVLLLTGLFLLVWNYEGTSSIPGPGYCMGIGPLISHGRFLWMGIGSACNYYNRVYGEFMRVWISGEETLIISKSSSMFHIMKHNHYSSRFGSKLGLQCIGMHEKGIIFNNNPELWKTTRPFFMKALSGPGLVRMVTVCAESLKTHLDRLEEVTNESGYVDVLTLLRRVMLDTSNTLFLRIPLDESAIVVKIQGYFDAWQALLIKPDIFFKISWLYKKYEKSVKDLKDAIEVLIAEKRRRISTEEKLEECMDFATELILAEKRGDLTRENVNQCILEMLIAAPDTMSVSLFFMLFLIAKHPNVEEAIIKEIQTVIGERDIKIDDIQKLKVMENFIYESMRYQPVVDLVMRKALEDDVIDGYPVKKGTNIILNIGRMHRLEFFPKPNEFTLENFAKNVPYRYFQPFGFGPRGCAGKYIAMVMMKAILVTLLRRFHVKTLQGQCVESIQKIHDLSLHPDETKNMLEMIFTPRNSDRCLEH
Assay [16] can be described thus: qHTS assay to identify small molecule antagonists of the estrogen receptor alpha (ER-alpha) signaling pathway - cell viability counter screen (AID 743074; calls by dose curve;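 further: HEK293 cells carrying ER-alpha-UAS-bla reporter stimulated with 17beta-estradiol; nearly all actives have a fitted effect of over 45% in size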).

Estrogen receptor (Homo sapiens), sequence (P03372 whole entry, looked up): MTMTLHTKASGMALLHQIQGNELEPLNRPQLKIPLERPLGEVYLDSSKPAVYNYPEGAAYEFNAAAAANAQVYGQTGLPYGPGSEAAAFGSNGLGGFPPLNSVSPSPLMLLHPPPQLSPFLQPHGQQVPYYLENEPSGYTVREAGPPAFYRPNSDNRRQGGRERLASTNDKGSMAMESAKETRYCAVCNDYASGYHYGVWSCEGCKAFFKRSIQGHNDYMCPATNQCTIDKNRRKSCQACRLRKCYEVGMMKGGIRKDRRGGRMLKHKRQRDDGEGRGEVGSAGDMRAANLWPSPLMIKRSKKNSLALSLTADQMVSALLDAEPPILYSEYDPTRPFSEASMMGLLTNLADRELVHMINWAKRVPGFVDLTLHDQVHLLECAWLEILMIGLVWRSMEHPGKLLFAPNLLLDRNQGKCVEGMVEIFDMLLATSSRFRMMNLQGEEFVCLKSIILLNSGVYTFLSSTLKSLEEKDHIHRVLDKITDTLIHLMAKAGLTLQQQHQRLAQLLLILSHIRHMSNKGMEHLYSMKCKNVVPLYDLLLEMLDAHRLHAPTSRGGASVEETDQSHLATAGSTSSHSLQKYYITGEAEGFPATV

For `[O-][Cl+]O`, the Potency result in [1], in assay [2], in assay [3], in assay [4], in assay [5] and in assay [6] was “inactive” each time. In addition, the Potency entry in assay [7], in assay [8], in assay [9], in [10], in [11] and in assay [12] was “inactive” throughout. Moreover, the Potency entry in assay [13], in [14] and in assay [15] was “inactive” in each case.
For the compound `O=[N+]([O-])c1ccc(F)c([N+](=O)[O-])c1`, the Potency entry in [1], in [2], in assay [3], in [4], in assay [5] and in assay [7] was “inactive” in each case. The Potency result in [9], in [16], in [11] and in assay [15] was “inactive” throughout. The Potency in assay [6] is 55 µM (active); in assay [8], 61.7 µM (active); in assay [14] it was 18.8 µM (active) and 49 µM (active).
Take `[CH3][Sn]([CH3])([Cl])[Cl]`: the Potency entry in assay [1], in assay [5], in assay [6], in assay [9], in [16] and in [14] was “inactive” in each case. In addition, the Potency result in assay [15] was “inactive”. Also, the Potency in [2] was 54.5 µM (active); in [3], 62.1 µM (active) and 27.3 µM (active); in assay [4], 48.6 µM (active); in [7], 55.4 µM (active) and inactive; in assay [8], 55.4 µM (active) and 68.6 µM (active).
As to `O=C=Nc1ccc(Cl)cc1`, the Potency entry in assay [1], in assay [5], in assay [6], in assay [7], in assay [8] and in assay [9] was “inactive” in each case. Besides, the Potency result in assay [16], in [11], in assay [14] and in assay [15] was “inactive” each time. Moreover, the Potency in assay [2] was 27.3 µM (active); in assay [3], 54.5 µM (active); in assay [4] it was 27.3 µM (active); in [10], 3.47 µM [inhibitor] (active).
`Clc1cccc2ccccc12`: the Potency result in assay [1], in [2], in [3], in assay [4], in assay [5] and in assay [6] was “inactive” throughout. Further, the Potency result in [7], in [8], in assay [9], in assay [16], in assay [14] and in [15] was “inactive” throughout.
As for `C=COC(C)=O`, the Potency entry in assay [1], in assay [2], in [3], in assay [4], in assay [5] and in assay [6] was “inactive” throughout. Moreover, the Potency result in assay [7], in [8], in [9], in assay [16], in assay [14] and in assay [15] was “inactive” throughout.
On to `COC(=O)c1cncn1C(C)c1ccccc1` (stereo unspecified), for which the Potency result in assay [1], in assay [2], in assay [3], in [4], in assay [5] and in [6] was “inactive” throughout. The Potency entry in assay [7], in [8], in assay [9], in assay [10], in assay [16] and in [11] was “inactive” throughout. Also, the Potency entry in assay [12], in assay [13], in [14] and in [15] was “inactive” each time.
With `CC/C(=N\OC/C=C/Cl)C1=C(O)CC(C2CCOCC2)CC1=O` (stereo unspecified), the Potency entry in assay [1], in assay [2], in assay [3], in [4], in assay [5] and in [6] was “inactive” in each case. Besides, the Potency entry in assay [7], in [8], in assay [9], in [16], in assay [14] and in assay [15] was “inactive” in each case.
On to `CCOP(O)OCC`, for which the Potency result in [1], in [2], in [3], in [4], in [5] and in assay [6] was “inactive” throughout. Besides, the Potency result in assay [7], in [8], in assay [9], in [14] and in assay [15] was “inactive” throughout.
As to `COc1nn(C(=O)NS(=O)(=O)c2ccccc2OC(F)(F)F)c(=O)n1C`, the Potency result in assay [1], in assay [2], in assay [3], in [4], in assay [5] and in [6] was “inactive” throughout. Also, the Potency entry in [7], in assay [8], in [9], in assay [16], in assay [14] and in [15] was “inactive” throughout.
Regarding `O=[Se]=O`, the Potency result in assay [1], in assay [5], in [7], in [9], in assay [11] and in assay [15] was “inactive” each time. For the same compound, the Potency was 0.541 µM (active) in [2]; 0.341 µM (active) in assay [3]; 0.242 µM (active) in [4]; 19.2 µM (active) in assay [6]; 21.5 µM (active) in assay [8]; 6.12 µM [inconclusive] (active) in assay [10]. In [14], the Potency is 19.2 µM (active).
With `O=Cc1ccc2c(c1)OCO2`, the Potency entry in assay [1], in assay [2], in assay [3], in assay [4], in assay [5] and in assay [6] was “inactive” in each case. Besides, the Potency result in assay [7], in assay [8], in assay [9], in [16], in [14] and in assay [15] was “inactive” each time.
For `O=C(O)COc1ccc(Cl)cc1`, the Potency entry in [1], in assay [2], in assay [3], in assay [4], in assay [5] and in [6] was “inactive” each time. The Potency entry in assay [7], in assay [8], in assay [9], in [10], in assay [16] and in assay [11] was “inactive” throughout. Moreover, the Potency result in assay [12], in assay [13], in assay [14] and in assay [15] was “inactive” each time.
Take `NCC(CC(=O)O)c1ccc(Cl)cc1` (stereo unspecified): the Potency entry in [1], in assay [2], in assay [3], in assay [4], in assay [5] and in [6] was “inactive” throughout. The Potency result in assay [7], in assay [8], in assay [9], in assay [16], in assay [14] and in assay [15] was “inactive” each time.
Take `CC1C(=O)C[C@]2(C(C)C)C[C@H]12` (stereo partly specified): the Potency result in assay [1], in assay [2], in [3], in assay [4], in [5] and in [6] was “inactive” in each case. For the same compound, the Potency result in [7], in [8], in assay [9], in assay [14] and in [15] was “inactive” in each case.
Turning to `CC[C@H]1C[C@H]2[C@@H]3CCC4=CC(=O)CC[C@@H]4[C@H]3CC[C@]2(C)[C@H]1O`, the Potency result in assay [1], in assay [5], in [6], in assay [7], in [9] and in assay [11] was “inactive” in each case. The Potency entry in assay [15] was “inactive”. For the same compound, the Potency was 16.8 µM (active) in assay [2]; 29.8 µM (active) in [3]; 21.1 µM (active) in assay [4]; 21.1 µM (active) in assay [8]; 10.6 µM (active) in assay [12].
On to `O=[N+]([O-])c1ccccc1CCl`, for which the Potency entry in [1], in assay [2], in [3], in assay [4], in [5] and in [6] was “inactive” each time. For the same compound, the Potency result in [7], in assay [8], in assay [9], in assay [10], in assay [16] and in assay [11] was “inactive” throughout. In addition, the Potency entry in [12], in assay [14] and in assay [15] was “inactive” each time.
In the case of `CCOC(=O)CBr`, the Potency entry in [1], in assay [2], in assay [3], in assay [4], in assay [5] and in assay [6] was “inactive” each time. In addition, the Potency entry in assay [8], in assay [9], in assay [16], in [14] and in assay [15] was “inactive” in each case.
For the compound `ClCCCCBr`, the Potency entry in assay [1], in assay [2], in [3], in assay [4], in assay [5] and in [6] was “inactive” in each case. Besides, the Potency entry in [7], in assay [16], in assay [14] and in assay [15] was “inactive” each time.
`c1ccc(CN2CCNCC2)cc1`: the Potency entry in assay [1], in [2], in assay [3], in assay [4], in [5] and in assay [7] was “inactive” throughout. The Potency result in assay [8], in assay [9], in assay [16] and in assay [14] was “inactive” throughout.
